Screens as filed in PubChem BioAssay.
In the library only some 2.1% were active in any assay of this set; here they are far more common.
Abeta rescue – compounds reversing amyloid beta toxicity in yeast; yeast expressing A-beta42, growth rescue, OD600, 48 h; response scale: 0% DMSO, 100% iron-clioquinol control; Potency, µM (top dose mostly 46.1 µM), usual class: activators; 410,000 compounds, 0.063% hits; AID 1347071; further: nearly all actives have a fitted effect of over 55% in size
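Growth rescue measured by 600 nm absorbance after 48 h yeast culture at 30 C with compound. Values normalized between DMSO and an equimolar ferric chloride plus clioquinol control.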
FUS yeast rescue – rescues growth of FUS-expressing yeast. 390,000 compounds, 0.24% hits. Potency, µM (titrated, usually from 76.6 µM), usual class: activators. S. cerevisiae FUS-expressing, growth rescue, OD600, 24 h. AID 1347120;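 further: plate controls were DMSO vehicle for no effect and reference control for full effect; nearly all actives have a fitted effect of over 55% in size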
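Galactose (2%) drives FUS expression in yeast precultured in raffinose; seeding density OD 0.005. Test compounds incubated 24hr at 30C and 99% humidity before absorbance at 600 nm was measured.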
TDP43 rescue – rescues yeast growth from TDP-43 toxicity | Potency, µM (highest dose often 46.1 µM), inactives show at the top dose growth rescue (activation), usual class: activators | 410,000 compounds, 1.8% hits | AID 652104 | TDP-43 expressing yeast growth rescue, BacTiter-Glo, 24 h; further: % of control where 0% means no effect; nearly all actives have a fitted effect of over 50% in size
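Growth rescue of TDP-43-toxic yeast measured as ATP luminescence (BacTiter-Glo). Cells grown to mid-log in raffinose, induced in galactose at OD600=0.02, exposed to compound 24 hr at 30 deg C.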
aSyn rescue – inhibitors of alpha-synuclein toxicity in yeast. Yeast expressing alpha-synuclein, growth rescue, BacTiter-Glo, 24 h. Potency, µM (highest dose often 46.1 µM), for the others: at the top dose growth rescue (activation), hits mostly activators. 370,000 compounds, 0.14% hits; further: % of control where 0% means no effect; nearly all actives have a fitted effect of over 65% in size
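Rescue of yeast growth: cells expressing toxic alpha-synuclein, induced in galactose at OD600 0.02, incubated with compound 24 h at 30 C. ATP luminescence quantified growth; inhibitors of toxicity appear as activators.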
* marks the source's active call; other numbers are inactive results; i = inactive; ? = inconclusive; . = no result shown; ! = a repeat was not active; [ ] = another dose, or the depositor's remark. The call rests on the fitted dose curve; in most records, active means well fitted curve in the direction sought with a large enough effect; inconclusive means small, poorly fitted or top-dose-only effect, or another doubt; inactive means no such curve, though single readings can be large; an effect the other way counts as inactive or inconclusive. Potency means the concentration at half of the fitted maximal effect.

SMILES	Abeta rescue	FUS yeast rescue	TDP43 rescue	aSyn rescue
O=C(N/N=C\c1ccc(Cl)s1)C1COc2ccccc2O1 (stereo not given)	?	i	18µM*	1%
COc1ccc(C(=O)c2coc3ccc(OC(C)=O)cc23)cc1	i	i	13µM*	-13%
O=C(COc1ccccc1)NCc1ccc2c(c1)CCN2C(=O)c1ccccc1	i	i	23%	.
Cc1nn(C)c(Cl)c1S(=O)(=O)N(Cc1ccco1)c1ncnc2nc[nH]c12	.	.	.	-7%
Cn1cnnc1SCC(=O)Nc1ccc(C#N)cc1	i	i	19%	.
Cc1cc(C)c(OCC(=O)OC(C)C(=O)N2CCc3ccccc32)c(C)c1 (stereo not given)	i	i	22µM*	-19%
C(=Nc1cnc2ccccc2c1)c1ccncc1	.	.	.	4%
O=C(NC(=S)NNC(=O)c1ccco1)c1ccc(Br)cc1	i	i	3.5µM*	?
COc1cc(C(=O)OCC(=O)Nc2ccc3c(c2)OC(F)(F)O3)ccc1OCc1c(C)noc1C	i	i	35µM*	1%
COc1ccc(NC(=O)C2Cc3c(-c4ccc(Cl)cc4)ccnc3O2)cc1OC (stereo not given)	i	i	35µM*	6%
O=C(Oc1ccc(=O)n(-c2ccccc2)n1)c1ccc(F)cc1	i	i	22µM*	2%
COCCN=c1scc(-c2ccco2)n1/N=C/c1ccc(O)c(O)c1O	i	i	?	3%
COc1cc(/C=C/C(=O)OCC(=O)NCCC2=CCCCC2)ccc1O	i	i	0%	-3%
Cc1ccc(C2(C)NC(=O)N(CC(=O)N3c4ccccc4NC(=O)CC3C)C2=O)cc1 (stereo not given)	i	i	-5%	3.5µM*
Cc1ccnc(NC(=S)NC(=O)c2cccs2)c1	i	.	16µM*	-7%
CCc1ccc(-c2cc(C)no2)cc1S(=O)(=O)NCCc1ccccc1	i	i	13µM*	22%
C=CCOc1ccc2c(c1)C(=NO)c1cc(OCC=C)ccc1-2	i	i	0%	-19%
CCCCCN1C(C(=O)c2ccccc2)=C(NC(=O)c2ccccc2Cl)c2ccccc2S1(=O)=O	i	i	21%	.
O=C(CCNS(=O)(=O)c1ccc(Br)cc1)NC1CCCCC1	i	?	0%[0.397 µM]	6%
S=c1[nH]nc(-c2ccc(Cl)cc2)n1/N=C/C=C/c1ccco1	5µM*	?	-21%[1.82 µM]	15%
O=C(COCc1cc(-c2cccs2)on1)NCc1ccccc1Cl	i	i	13µM*	.
Cc1ccc(NC(=O)CCn2nc(C)cc2C)cc1	i	i	5%	0%
CN(C)c1ccc(N=Nc2ccnc3ccccc23)cc1	.	.	.	-4%
O=S1(=O)c2ccccc2N(Cc2ccccc2Cl)c2ccccc21	i	i	6.3µM*	.
Cc1cc(-c2ccc(C)c(S(=O)(=O)NCc3ccc(Cl)cc3)c2)on1	i	i	32µM*	.
SMILES	Abeta rescue	FUS yeast rescue	TDP43 rescue	aSyn rescue
Fc1cc(Br)ccc1Nc1c2c(nc3nc(-c4cccs4)nn13)CCCC2	i	i	20µM*	.
CCS(=O)(=O)n1nc(-c2ccco2)nc1SC	i	i	10%	-17%
Cc1cc(C)nc(Nc2ccc(F)cc2)n1	i	i	25µM*	0%
COc1cccc(C(C)(O)c2nc(-c3cccc(C(C)C)c3)cs2)c1 (stereo not given)	i	?	18µM*	-18%
COc1ccccc1CNc1ccc(-c2nc(-c3ccccn3)no2)cc1[N+](=O)[O-]	i	i	0%	.
COc1ccc(C(=O)Oc2ccc(=O)n(-c3ccccc3)n2)cc1	i	i	14µM*	7%
Cc1ccc(N2CCN(C(=O)c3nn(C)c4c3CS(=O)(=O)c3ccccc3-4)CC2)c(C)c1	i	22µM*!	?	5%
CCS(=O)(=O)N1CC(=O)N(c2ccccc2C)C(C)(C(=O)NC2CCCCC2)C1 (stereo not given)	i	i	8%	.
O=C(Nc1ccc(Cl)c(Cl)c1)c1cccnc1	i	i	18µM*	-1%
O=C(Cc1ccccc1[N+](=O)[O-])OCC(=O)c1ccccc1Br	i	i	13µM*	2%
Cc1ccccc1-c1nnc(C2CCN(S(=O)(=O)c3ccc(Cl)cc3)CC2)o1	i	i	13%[9.22 µM]	.
COc1ccc(OC)c(Nc2ncnc3c2nc2n3CCCC2)c1	i	i	?	.
Cc1ccc(-c2nc3sc(CCNC(=O)c4ccco4)c(C)n3n2)cc1	i	i	20µM*	.
Fc1ccc(C2=CC(c3ccco3)n3ncnc3N2)cc1 (stereo not given)	i	.	?	3%
Cc1ccccc1C(=O)Nc1nnc(-c2ccc(F)cc2)o1	22µM*	i	?	18µM*
CCCCN(C)C(=O)CNc1nnnn1-c1ccccc1	.	i	.	.
COc1ccc(-c2csc(Nc3ccc(C)cn3)n2)cc1	i	i	13µM*	-32%
COC(=O)CN1C(C(=O)c2ccccc2)=C(OC(=O)c2ccc(C)cc2)c2ccccc2S1(=O)=O	i	?	-24%	.
Oc1cccc(-n2nnnc2SCc2ccccc2F)c1	i	i	22µM*	-5%
CC[C@H]1/C(=C/c2ccccc2)N2C(=O)C[C@H](c3ccccc3)N=C2N1C	.	i	.	.
CC(C)(Cc1cc(CC(C)(C)C(=O)O)cc(C(C)(C)C)c1)C(=O)O	i	i	35µM*	3%
O=C(NC1CCCC1)c1cc2c(ccc3ccccc32)o1	i	.	11%	-3%
COc1ccc2c(c1)OC[C@H]1[C@H]2N2C(=O)c3cc(F)ccc3NC(=O)[C@@]2(C)[C@H]1c1ccccc1	i	i	20µM*	8%
Cc1ccccc1-c1ccc(CN2C(C(C)C)C(=O)N(Cc3cn(CCC4OCCO4)nn3)CCS2(=O)=O)cc1 (stereo not given)	i	10µM*	?	?
CC(=NO)c1ccc2c(c1)C(=NO)c1ccccc1-2	i	.	13µM*	9%
CC1(C(=O)Nc2ccc3c(c2)OCCO3)CCN1C(=O)C1(c2ccc(Cl)cc2)CCC1 (stereo not given)	i	?	13%	13%
Cc1ccc(Cc2c(-c3cccc(Cl)c3)nc3ccc(C)cn23)cc1	i	i	28µM*	6%
Cc1ccccc1NC(=O)CSc1nnc(-c2ccco2)c(-c2ccco2)n1	i	i	7%	-1%
CC(C(=O)O)(C1CCCCC1)C1(O)CCCCC1 (stereo not given)	i	i	?	0%
CC1(C(=O)NCc2cccc(C(F)(F)F)c2)CCN1Cc1ccc(-c2ccccc2)o1 (stereo not given)	i	i	-26%	20µM*
